FLuc modulator – counter-screen for miR-21 project: firefly luciferase inhibitors or activators; purified FLuc, Km substrates, luminescence inhibition; Potency, µM (highest dose often 57.5 µM), most hits filed as inhibitors; 360,000 compounds, 6.9% hits; AID 588342; further: nearly all actives have a fitted effect of over 55% in size
Target sequence (P08659 whole entry, looked up): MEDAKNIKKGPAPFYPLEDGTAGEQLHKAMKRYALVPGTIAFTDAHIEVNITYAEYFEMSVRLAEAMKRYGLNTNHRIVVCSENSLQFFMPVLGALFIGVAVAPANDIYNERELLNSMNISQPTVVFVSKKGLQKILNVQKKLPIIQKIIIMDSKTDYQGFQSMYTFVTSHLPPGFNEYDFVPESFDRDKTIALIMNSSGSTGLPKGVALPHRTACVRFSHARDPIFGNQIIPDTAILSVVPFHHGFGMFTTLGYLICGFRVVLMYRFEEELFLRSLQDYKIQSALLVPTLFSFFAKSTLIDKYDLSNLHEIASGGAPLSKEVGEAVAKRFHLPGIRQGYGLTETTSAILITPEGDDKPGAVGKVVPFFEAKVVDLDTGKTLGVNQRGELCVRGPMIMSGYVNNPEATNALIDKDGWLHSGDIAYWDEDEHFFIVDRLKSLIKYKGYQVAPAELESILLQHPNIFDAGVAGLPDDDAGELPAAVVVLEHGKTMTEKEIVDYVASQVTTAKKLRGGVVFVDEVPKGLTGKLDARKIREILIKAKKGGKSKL
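Biochemical qHTS of compounds, final roughly 60 µM downward over six points, against 10 nM purified firefly luciferase using Km concentrations of substrates (10 uM D-luciferin, 10 uM ATP) in Tris acetate pH 7.5 buffer; luminescence output.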
SMN2 splice enh – SMN2 splice variant enhancement; HEK293 SMN2-luciferase splicing reporter, luminescence, 30-36 h; Potency, µM (top dose mostly 46.1 µM), most hits filed as activators; 210,000 compounds, 2.8% hits; AID 1458; further: nearly all actives have a fitted effect of over 55% in size
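HEK293 cells carry an SMN2 minigene-luciferase reporter in which exon 7 inclusion puts luciferase in frame. Cells were seeded at 2000 cells/well, attached for 10-12 hours, then exposed to compounds for 30-36 hours at 37C before ONE-Glo luminescence.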
ELG1 genotox – genotoxicity induction in ELG1-luciferase HEK293T cells | HEK293T ELG1-luciferase reporter, luminescence, 16 h | Potency, µM (highest dose often 46 µM), usual class: activators | 330,000 compounds, 1.3% hits; further: nearly all actives have a fitted effect of over 60% in size
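ELG1-luciferase HEK293T cells, 2,000/well; compound pinned in; 16 hr, 37 °C, 5% CO2; ONE-Glo, 30 min RT; luminescence on CCD imager.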
Rab9 promoter act – activates the Rab9 promoter | Huh7 Rab9 promoter-luciferase reporter, luminescence, 24 h | Potency, µM (highest dose often 9.22 µM), usual class: activators | 320,000 compounds, 2.8% hits | AID 485297; further: nearly all actives have a fitted effect of over 60% in size
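Using Huh7 cells stably transfected with Rab9 promoter–luciferase, compounds were incubated 24 h at 37 °C, 5% CO2; luciferase luminescence was read 10 min after reagent addition.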
NPC1 promoter act – activators of NPC1 promoter; Potency, µM (highest dose often 9.22 µM), usual class: activators; 320,000 compounds, 2.4% hits; Huh7 NPC1 promoter luciferase reporter, 24 h; AID 485313; further: nearly all actives have a fitted effect of over 60% in size
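Luciferase expression driven by the NPC1 promoter was measured in stably transfected Huh7 cells after a 24 h compound incubation, using a luciferase reagent and a luminescence read.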
Luc counter – Kinase-Glo luciferase inhibition (counter-screen) | Potency, µM (doses to about 38.3 µM), hits mostly inhibitors | Q27757 | 200,000 compounds, 0.28% hits | Kinase-Glo luciferase, ATP luminescence, 8 min; further: nearly all actives have a fitted effect of over 60% in size
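Compound is pinned into ATP-containing buffer (10 uM ATP, imidazole pH 7.2, 7 mM MgCl2). Kinase-Glo luciferase reagent is then added. Light output is recorded following an 8-min room-temperature incubation.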
Large screens that a line does not name were inactive. Most compounds without a hit are left out; they make up all but 7.4% or so of the library. The call rests on the fitted dose curve; in most records, active means well fitted curve in the direction sought with a large enough effect; inconclusive means small, poorly fitted or top-dose-only effect, or another doubt; inactive means no such curve, though single readings can be large; an effect the other way counts as inactive or inconclusive.

c1ccc(-n2ncc3c(NCC4CCCO4)ncnc32)cc1 (configuration not stated)	FLuc modulator 16.9µM, Rab9 promoter act 3.55µM, NPC1 promoter act 2µM
CC(=O)N1CCC2(CCN(Cc3cc(C(F)(F)F)cc(C(F)(F)F)c3)CC2)CC1	none (no result: FLuc modulator, ELG1 genotox, Rab9 promoter act, NPC1 promoter act)
CCOC(=O)N1CCc2c(sc3c2c(=O)n(-c2ccc(Cl)cc2)c(=O)n3CC(C)C)C1	none (no result: ELG1 genotox, Rab9 promoter act, NPC1 promoter act, Luc counter)
COc1cc(/C=N/OCC(=O)NC23CC4CC(CC(C4)C2)C3)ccc1OCc1ccccc1	FLuc modulator 15µM (no result: SMN2 splice enh, Luc counter)
C/C(CC(=O)Nc1cc(C)ccn1)=N\NC(=O)c1ccc(C(C)(C)C)cc1	FLuc modulator 11µM (no result: SMN2 splice enh, Luc counter)
N#Cc1ccc(NC(=O)COCc2cc(-c3ccc4c(c3)OCO4)on2)cc1	none (no result: SMN2 splice enh, ELG1 genotox, Rab9 promoter act, NPC1 promoter act, Luc counter)
CN1/C(=C/C(=O)c2cccs2)Sc2ccccc21	FLuc modulator 1.2µM, SMN2 splice enh 7.94µM, ELG1 genotox 1.3µM, Luc counter 14.1µM
O=C(CSc1ncc(CO)n1Cc1ccccc1)Nc1ccc(C(F)(F)F)cc1	none (no result: SMN2 splice enh, ELG1 genotox, Rab9 promoter act, NPC1 promoter act, Luc counter)
COc1cc(C(=O)Nc2cccc(NC(=O)c3cccs3)c2)cc(OC)c1OC	FLuc modulator 24µM (no result: SMN2 splice enh, Luc counter)
Cc1cc(Cl)ccc1OCc1nnc(-c2ccccc2C)o1	FLuc modulator inconclusive, ELG1 genotox inconclusive, Rab9 promoter act 4µM, NPC1 promoter act inconclusive (no result: SMN2 splice enh, Luc counter)
Cc1cccnc1Nc1nc(-c2ccc(O)cc2)cs1	FLuc modulator 6.7µM, SMN2 splice enh 25µM, ELG1 genotox inconclusive, Rab9 promoter act 3.5µM, NPC1 promoter act inconclusive
Cc1cccc(/C(N)=N/OC(=O)c2ccoc2C)c1	FLuc modulator 3.79µM, ELG1 genotox inconclusive, Rab9 promoter act 1.26µM, NPC1 promoter act 1.12µM (no result: SMN2 splice enh, Luc counter)
Cc1c(C(=O)Nc2ccc(Br)cc2)cnn1C	FLuc modulator 13.5µM, SMN2 splice enh 12.6µM, ELG1 genotox inconclusive, Rab9 promoter act inconclusive, NPC1 promoter act inconclusive
CN(C)CCCN=c1c2ccccc2n(C)c2[nH]c(=O)n(C)c(=O)c12	none (no result: FLuc modulator, ELG1 genotox, Rab9 promoter act, NPC1 promoter act)
COc1ccc(NC(=O)c2ccc3nc[nH]c3c2)cc1	FLuc modulator inconclusive, Rab9 promoter act inconclusive, NPC1 promoter act inconclusive (no result: SMN2 splice enh, Luc counter)
COC(=O)[C@H](Cc1ccccc1)NC(=O)O[C@H]1C(=O)c2cc(OC)ccc2O[C@@H]1c1ccc(OC)c(Br)c1	none (no result: FLuc modulator, ELG1 genotox, Rab9 promoter act, NPC1 promoter act)
Cc1cc(C(=O)Nc2nc3c(s2)CCCC3)no1	FLuc modulator 4.8µM, SMN2 splice enh inconclusive, ELG1 genotox 0.79µM, Rab9 promoter act 0.79µM, NPC1 promoter act 1.6µM, Luc counter inconclusive
Cc1nc2nc(SCc3c(F)cccc3Cl)nn2c(C)c1Cc1ccccc1	FLuc modulator 5.36µM (no result: SMN2 splice enh, ELG1 genotox, Rab9 promoter act, NPC1 promoter act, Luc counter)
COc1ccc(CCNS(=O)(=O)c2ccc(F)c(C(=O)Nc3ccc(Cl)cc3)c2)cc1OC	none (no result: SMN2 splice enh, ELG1 genotox, Rab9 promoter act, NPC1 promoter act, Luc counter)
COc1cc(/C=N/N=C(N)N)ccc1OCc1ccc(Cl)cc1	FLuc modulator 3µM, ELG1 genotox 9.2µM, Rab9 promoter act inconclusive, NPC1 promoter act inconclusive
Cc1ccc(-c2ccc(=O)n(CCC(=O)NCCc3ccccc3)n2)cc1	none (no result: SMN2 splice enh, ELG1 genotox, Rab9 promoter act, NPC1 promoter act, Luc counter)
CCOC(=O)c1cnc2cc(-c3ccc(Br)cc3)nn2c1C	FLuc modulator inconclusive, ELG1 genotox inconclusive, Rab9 promoter act 2.8µM, NPC1 promoter act inconclusive (no result: SMN2 splice enh, Luc counter)
Cc1ccc(OCCOCCn2c(-c3ccc(Cl)cc3)nc3ccccc3c2=O)cc1	none (no result: ELG1 genotox, Rab9 promoter act, NPC1 promoter act, Luc counter)
Cc1cc(C)c2c(-n3cccc3)c(C(=O)NCCCN3CCCCC3C)sc2n1 (configuration not stated)	none (no result: SMN2 splice enh, ELG1 genotox, Rab9 promoter act, NPC1 promoter act, Luc counter)
O=C(Nc1ccccc1Cl)N1CCC2(CC1)Oc1ccccc1C(=O)N2Cc1ccc(F)cc1	none (no result: SMN2 splice enh, ELG1 genotox, Rab9 promoter act, NPC1 promoter act, Luc counter)
CCCC(=O)N1c2ccccc2[C@@H](N(C(C)=O)c2ccccc2)C[C@H]1C	none
Cc1ccc(-n2nc(CO)c(C(=O)NCCCc3ccccc3)n2)cc1C	FLuc modulator 5.4µM (no result: ELG1 genotox, Rab9 promoter act, NPC1 promoter act, Luc counter)
O=C1C(Cl)=C(NS(=O)(=O)c2ccc([N+](=O)[O-])cc2)C(=O)c2ccccc21	FLuc modulator 26.9µM (no result: SMN2 splice enh, Luc counter)
O=C1c2ccccc2CN1CCNC(=S)NC1CCCCC1	none (no result: SMN2 splice enh, Luc counter)
CCC(=O)N1c2ccccc2C(N(C(=O)CC)c2ccccc2)CC1C (configuration not stated)	ELG1 genotox 23.1µM (no result: SMN2 splice enh, Luc counter)
CC(=O)Nc1cc2nn(-c3ccccc3)nc2cc1C	FLuc modulator 2.39µM, ELG1 genotox 3.26µM, Rab9 promoter act 0.562µM, NPC1 promoter act 0.631µM (no result: SMN2 splice enh, Luc counter)
O=C(O)Cn1ncc2ccccc2c1=O	none (no result: SMN2 splice enh)
Cc1c(Cl)c(S(N)(=O)=O)cc(S(N)(=O)=O)c1NC(=O)c1ccc(Cl)cc1	none (no result: FLuc modulator, ELG1 genotox, Rab9 promoter act, NPC1 promoter act)
CC(=O)Nc1ccc(NC(=O)CSc2ccc(-c3ccc4c(c3)OCO4)nn2)cc1	SMN2 splice enh inconclusive, ELG1 genotox inconclusive
